The compounds below were run on Plasmodium falciparum (assay: GSK_TCMDC: Inhibition of Plasmodium falciparum Dd2 in whole red blood cells, using parasite LDH activity as an index of growth. Test compounds present at 2uM).
Type: functional

Point of comparison: COc1ccc(-c2cnc3[nH]cc(-c4ccc(C(=O)O)c(C)c4)c3c2)cn1.O=C(O)C(F)(F)F, Inhibition 99%. Against it:
- Cc1cc(N2CCCC2)nc(Nc2ccc(NC(=O)c3ccccc3C)cc2)n1 — lower, 40%
- CCOc1ccc(-c2noc(-c3c[nH]c4ccccc4c3=O)n2)cc1 — lower, 93%
- CCc1ccc(NC(=O)c2ccc(CN3CCCN(Cc4cccc(O)c4)CC3)cc2)cc1.O=C(O)C(F)(F)F — lower, 55%
- Cc1ccnc2nc(C(=O)Nc3cc(Cl)ccc3N3CCOCC3)nn12 — lower, 63%
- Clc1ccc(CNc2ccnc(NCc3ccc4c(c3)OCCCO4)n2)c(Cl)c1 — lower, 20%
- Cn1nc(-c2ccc(NC(=O)Nc3cc(C(F)(F)F)ccc3F)c(F)c2)c2cnc(NCCCN3CCOCC3)nc21.O=C(O)C(F)(F)F — lower, 62%
- O=C(O)C(F)(F)F.OC1CCCN(Cc2cccc(-c3ccc(-c4nc5ccccc5[nH]4)cc3)c2)C1 (stereo not drawn) — lower, 16%
- O=[N+]([O-])c1cccc(-c2ccc(C=NNc3cc(N4CCCC4)nc(N4CCCC4)n3)o2)c1 — lower, 67%
- CN1C(C)(C)CC(NC(=O)c2ccc(-c3cc4cc(Cl)c(Cl)cc4[nH]3)o2)CC1(C)C — lower, 43%
- O=C(O)C(=O)O.c1ccc(C2CCC(N3CCC(N4CCCC4)CC3)CC2)cc1 (stereo not drawn) — lower, 46%
- CCC(COCc1ccc(Cl)cc1)N(C)CCN(C)C(CC)COCc1ccc(Cl)cc1.Cl (stereo not drawn) — lower, 78%
- CCN(CC)/C(=N/C(=N)Nc1ccc(Br)cc1)NCCCCCCN/C(=N\C(=N)Nc1ccc(Br)cc1)N(CC)CC — lower, 95%

Source: ChEMBL document CHEMBL1157539, “Thousands of chemical starting points for antimalarial lead identification” (Nature, 2010)
